An excerpt weighted towards active compounds, which were near 10% of everything screened.
Six1-Eya2 blk: Six1/Eya2 interaction inhibition; Q15475+O00167; AlphaScreen GST-Six1/His-Eya2 binding, biochemical; active compounds read low; activity change, % (test concentration not listed); 360,000 tested, 0.56% active; in the data active = activity change below about -65%; inconclusive = mostly about -30% to -63%; also: % is scaled to controls: 0 for no effect and ±100 for the full control effect
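AlphaScreen luminescence read after one hour at 37 °C in darkness. Pin-transferred compounds met GST-Six1 and His-Eya2 protein (5X stock 250 nM/500 nM) plus glutathione donor and Ni-chelate acceptor beads (5X, 50 ug/mL).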
G9a inh: inhibitors of human histone lysine methyltransferase G9a; Q96KQ7; G9a H3K9 monomethylation, AlphaScreen, 2 h; Potency, µM (titrated, usually from 102 µM), for inactives: at the top dose activity, negative = inhibition, hits mostly inhibitors; 350,000 tested, 8.8% active; also: potency is read from the fitted curve at half-maximal effect; % is scaled to controls: 0 for no effect and ±100 for the full control effect; nearly all actives have a fitted effect of over 75% in size
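G9a (20 nM) was preincubated 15 min with compound, then reacted 2 h at room temperature with 500 nM biotin-H3K9 peptide and 20 µM SAM. Monomethyl-H3K9 detected by AlphaScreen using anti-H3K9me1 antibody.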
CtBP-E1A blk: blocks the CtBP interaction with E1A; 340,000 tested, 0.49% active; AID 651724; activity change, % (no concentration beside the values); AlphaScreen GST-E1A/His-CtBP binding, 1536-well; active compounds read low; in the data active = activity change below about -65%; inconclusive = mostly about -30% to -63%; also: % is scaled to controls: 0 for no effect and ±100 for the full control effect
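In 5 uL wells, 23 nL compound meets equimolar GST-E1A and His-CtBP (5X stock 125 nM each) for 2 h, 37 °C. Beads (5X, 50 ug/mL) then 1 h, 37 °C, dark.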
HP1b binding inh: inhibitors of HP1-beta chromodomain binding to methylated histone tails | P83916 | AlphaScreen HP1-beta / biotin-H3K9me3 peptide binding | Potency, µM (titrated, usually from 114 µM), for inactives: at the top dose activity change, negative = inhibition, usual class: inhibitors | 390,000 tested, 0.56% active | AID 540317; also: potency is read from the fitted curve at half-maximal effect; nearly all actives have a fitted effect of over 70% in size
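HP1-beta protein (50 nM final) preincubated 30 min at room temperature with biotinylated H3(1-18)K9me3 peptide (50 nM) in PBS pH 7.4, 0.01% Tween-20, then compound added for 30 min. AlphaScreen streptavidin donor/nickel chelate acceptor beads (10 ug/mL final), 30 min dark, luminescence read.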
BAZ2B inh: inhibitors of human BAZ2B bromodomain; Q9UIF8; AlphaScreen BAZ2B-H3K14Ac peptide displacement; Potency, µM (doses to about 114 µM), for the others: at the top dose activity change, negative = inhibition, hits mostly inhibitors; 360,000 tested, 4.4% active; AID 504333; also: potency is read from the fitted curve at half-maximal effect; % is scaled to controls: 0 for no effect and ±100 for the full control effect; nearly all actives have a fitted effect of over 60% in size
Target sequence (Q9UIF8 whole entry, looked up): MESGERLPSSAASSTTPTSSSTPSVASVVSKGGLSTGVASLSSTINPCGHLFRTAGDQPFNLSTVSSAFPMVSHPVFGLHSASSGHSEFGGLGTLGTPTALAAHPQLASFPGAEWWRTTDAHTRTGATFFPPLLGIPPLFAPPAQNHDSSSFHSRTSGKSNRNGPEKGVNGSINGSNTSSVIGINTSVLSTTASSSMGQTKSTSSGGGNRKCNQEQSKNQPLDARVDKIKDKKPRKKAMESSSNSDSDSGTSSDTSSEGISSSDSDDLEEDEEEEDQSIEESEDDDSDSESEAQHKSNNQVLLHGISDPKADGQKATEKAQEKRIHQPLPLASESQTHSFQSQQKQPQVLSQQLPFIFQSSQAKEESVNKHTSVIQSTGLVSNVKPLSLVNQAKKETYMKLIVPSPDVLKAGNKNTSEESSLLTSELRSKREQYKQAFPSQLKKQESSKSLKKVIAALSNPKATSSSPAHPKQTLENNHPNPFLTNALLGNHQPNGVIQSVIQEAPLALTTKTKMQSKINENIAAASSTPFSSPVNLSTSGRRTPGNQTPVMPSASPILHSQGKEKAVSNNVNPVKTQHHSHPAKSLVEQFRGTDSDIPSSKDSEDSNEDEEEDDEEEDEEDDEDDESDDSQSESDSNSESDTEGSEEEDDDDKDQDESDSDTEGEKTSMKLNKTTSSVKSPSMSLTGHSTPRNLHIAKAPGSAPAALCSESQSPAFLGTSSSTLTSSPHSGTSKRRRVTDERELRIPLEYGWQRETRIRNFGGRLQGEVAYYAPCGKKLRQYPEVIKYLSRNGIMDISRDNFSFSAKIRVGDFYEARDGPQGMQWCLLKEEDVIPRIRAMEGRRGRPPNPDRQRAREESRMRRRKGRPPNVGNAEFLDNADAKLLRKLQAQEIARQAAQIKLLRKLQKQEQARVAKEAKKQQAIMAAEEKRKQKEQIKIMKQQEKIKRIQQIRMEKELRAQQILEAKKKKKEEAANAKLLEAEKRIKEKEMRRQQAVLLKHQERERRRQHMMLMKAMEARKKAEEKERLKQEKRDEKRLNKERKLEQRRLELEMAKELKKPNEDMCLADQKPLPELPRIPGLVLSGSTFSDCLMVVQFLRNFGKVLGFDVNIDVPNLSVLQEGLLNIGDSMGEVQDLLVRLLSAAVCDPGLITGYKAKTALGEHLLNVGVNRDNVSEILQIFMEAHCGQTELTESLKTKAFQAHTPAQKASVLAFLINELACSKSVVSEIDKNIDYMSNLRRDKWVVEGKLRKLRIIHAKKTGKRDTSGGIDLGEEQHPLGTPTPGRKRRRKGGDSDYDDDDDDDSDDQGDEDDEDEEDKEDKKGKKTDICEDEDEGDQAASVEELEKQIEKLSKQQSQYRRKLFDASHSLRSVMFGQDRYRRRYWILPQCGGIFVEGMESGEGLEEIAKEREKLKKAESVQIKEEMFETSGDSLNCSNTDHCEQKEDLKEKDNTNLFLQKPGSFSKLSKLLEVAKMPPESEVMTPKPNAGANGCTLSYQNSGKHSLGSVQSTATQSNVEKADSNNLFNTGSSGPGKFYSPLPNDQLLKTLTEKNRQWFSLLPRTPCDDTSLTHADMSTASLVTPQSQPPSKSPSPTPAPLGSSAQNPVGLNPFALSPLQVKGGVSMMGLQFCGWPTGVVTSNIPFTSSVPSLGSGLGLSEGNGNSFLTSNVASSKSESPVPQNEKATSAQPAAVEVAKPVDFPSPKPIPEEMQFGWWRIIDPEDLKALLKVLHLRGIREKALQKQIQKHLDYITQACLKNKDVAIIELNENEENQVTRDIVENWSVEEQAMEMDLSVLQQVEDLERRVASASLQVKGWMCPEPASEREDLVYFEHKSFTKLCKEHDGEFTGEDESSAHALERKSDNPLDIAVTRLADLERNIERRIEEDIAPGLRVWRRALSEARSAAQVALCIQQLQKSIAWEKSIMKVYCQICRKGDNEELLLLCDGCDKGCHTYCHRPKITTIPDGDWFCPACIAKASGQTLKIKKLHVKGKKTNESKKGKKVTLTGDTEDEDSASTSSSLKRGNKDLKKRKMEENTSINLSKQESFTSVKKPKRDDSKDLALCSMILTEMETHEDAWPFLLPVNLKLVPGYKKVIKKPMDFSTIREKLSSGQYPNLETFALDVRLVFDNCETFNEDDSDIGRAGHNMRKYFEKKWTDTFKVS
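AlphaScreen displacement of biotin-H3(5-23)K14Ac peptide (50 nM final) from BAZ2B (50 nM final) in PBS pH 7.4, 0.01% Tween-20; complex preformed 30 min RT, then compounds (top 110 uM) 30 min RT, beads 20 min dark.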
JMJD2A Tudor inh: blocks the human JMJD2A Tudor domain; O75164; AlphaScreen JMJD2A-Tudor / H3K4me3 peptide binding; Potency, µM (top dose mostly 114 µM), for the others: top-dose activity change, negative = inhibition, actives largely listed as inhibitors; 390,000 tested, 4.4% active; AID 504339; also: potency is read from the fitted curve at half-maximal effect; % is scaled to controls: 0 for no effect and ±100 for the full control effect; nearly all actives have a fitted effect of over 50% in size
The depositor's hits bear a star; ? = inconclusive; . = no result given; ! = not active in a repeat; [ ] = dose if it differs, or a comment. Unless noted, calls follow the shape of the dose curve; as a rule, active = well fitted inhibition curve with a large enough effect; inconclusive = small, poorly fitted or top-dose-only effect; inactive = no such curve, though single readings can be large or run the other way.

SMILES	Six1-Eya2 blk	G9a inh	CtBP-E1A blk	HP1b binding inh	BAZ2B inh	JMJD2A Tudor inh
COC(=O)[C@@H]1[C@H]2C[C@H]3c4[nH]c5ccccc5c4CCN3C[C@@H]2CC[C@@H]1O	-18	21µM*!	-1	32%	4%	?
Cn1cccc1C(=O)NCc1ccc(Cl)cc1	-11	45µM*	-5	-26%	?	-35%
O=C(CN1CCc2ccccc2C1)Nc1ccc(F)cc1	1	20%[59 µM]	15	33%	2%	6%
Cn1c(=O)c2c(nc(CO)n2C)n(C)c1=O	-2	-15%	-23	-12%	-14%	-7%
O=C(NC1CCCC1)c1cc(S(=O)(=O)N2CCOCC2)c(Cl)cc1Cl	-10	-8%[59 µM]	0	23%	-1%	-15%
COc1cc(/C=N/NC(=O)c2ccc3c(c2)OCCO3)cc(Br)c1O	-6	13%	-6	39%	-10%	-21%
O=C(Cn1c(=O)nc(-c2ccccc2)c2ccccc21)NCCc1ccccc1	.	4%[12.7 µM]	.	45%	0%	8%
CCc1noc(C)c1C(=O)Nc1cccc(S(=O)(=O)N2CCCCCC2)c1	1	8.9µM*	-4	21%	5%	-9%
Cc1ccc(C(C)C)c(OCC(=O)Nc2ccc(N3CCN(S(C)(=O)=O)CC3)cc2)c1	-2	10µM*	0	26%	-13%	-6%
CCCCC(=O)Nc1ccc(C(=O)NNC(=O)c2ccc(C)c(Br)c2)cc1	4	?	-2	-10%	-35%	56µM*
CCCc1sc(N/N=C/c2ccccn2)nc1-c1ccc(Br)cc1	-14	-5%[59 µM]	-16	6%	-33%	50µM*
CSc1nnc(NC(=O)c2cc(=O)c3cc(C)c(C)cc3o2)s1	.	4%[59 µM]	.	40%	-18%	7%
Cc1ccc(S(=O)(=O)N/N=C/c2ccccc2O)cc1[N+](=O)[O-]	0	?	0	5%	-38%	-11%
CCOc1ccc(OCC)c(NS(=O)(=O)c2c(C(=O)N3CCC(C)CC3)c(C)n(C)c2C)c1	.	17%[59 µM]	.	24%	-31%	-13%
CC(C)Oc1ccc(CNC(=O)c2cccc(NC(=O)N3CCSc4ncccc43)c2)cc1	.	-27%[59 µM]	.	32%	-15%	-15%
COc1cc2nc(NCCc3ccccc3)n3nc(-c4cccnc4)nc3c2cc1OC	.	8%[59 µM]	.	10%	?	-12%
N#CCCN1CCCc2cc(N=Nc3ccc(C(F)(F)F)cc3)ccc21	?	.	?	11µM*	5.6µM*	13µM*
Cc1cc2c(s1)c1cnn(Cc3ccc(F)cc3F)c(=O)c1n2C	.	.	.	.	.	-25%
Cc1cc(F)ccc1S(=O)(=O)Nc1ccc2oc3c(c2c1)CC(C)CC3 (stereo not drawn)	.	?	.	0%	?	-22%
C[C@@]12C(=O)OC(=O)[C@]1(C)[C@H]1CC[C@@H]2O1	.	13%[21.5 µM]	.	.	.	.
CC(=O)Nc1ccc(C)cc1-c1nc2ccccc2n(CC(=O)Nc2cc(Cl)ccc2C)c1=O	.	-24%[59 µM]	.	7%	?	-19%
COc1ccc(CNc2oc(COc3cccc(C)c3)nc2C#N)cc1	.	5µM*	.	?	14µM*	?
O=C(c1ccc(S(=O)(=O)N2CCC(c3nc4ccccc4[nH]3)CC2)cc1)N1CCOCC1	1	7.9µM*	-8	-12%	?	28µM*
CC(C)CCNC(=O)NC(=O)COC(=O)/C=C/c1cc(Br)ccc1F	5	-10%	-5	-9%	16%	14µM*
C=CCOc1c(Br)cc(CNc2ccc(NC(=O)C(C)C)c(OC)c2)cc1OCC	-3	6.3µM*	4	-2%	22%	?
SMILES	Six1-Eya2 blk	G9a inh	CtBP-E1A blk	HP1b binding inh	BAZ2B inh	JMJD2A Tudor inh
O=C(Cc1ccc(Cl)cc1)NC1CC(=O)N(c2ccc3c(c2)OCCO3)C1 (stereo not drawn)	.	-3%[59 µM]	.	8%	1%	-34%
COCCNc1ccc2cc(S(=O)(=O)N3CCCCC3)ccc2n1	.	-2%[59 µM]	.	37%	2%	6%
Cc1ccc(/C=N/NC(=O)c2nnn(-c3nonc3N)c2CNc2ccccc2)cc1	-1	-9%	1	-7%	-32%	22µM*
C#CCOCCOCCOCCNc1nc(N2CCN(C(=O)[C@H]([C@@H](C)CC)n3cc([C@@H](N)CO)nn3)CC2)nc(N2CCN(C(=O)[C@H](CCCCN)n3cc([C@@H](N)CO)nn3)CC2)n1	1	.	-9	61%	.	56µM*
Cc1ccc(S(=O)(=O)N/N=C/c2ccc(C#N)cc2)cc1	6	2.2µM*	3	18%	-25%	-17%
COc1cccc(NC(=O)CSc2c(C)cnc3c2c(=O)n(C)c(=O)n3C)c1	.	11%[59 µM]	.	24%	-7%	-13%
COc1cc(-c2nnc(SCCOc3ccc(Cl)cc3)o2)cc(OC)c1OC	.	-34%[59 µM]	.	47%	-24%	-11%
CC(C)CN(CCNC(=O)c1cc(-c2ccc(Cl)s2)nc2ccccc12)CC(C)C	.	3%[59 µM]	.	33%	8%	4%
CCN(CC(=O)Nc1ccc(NC(C)=O)cc1)C(=O)/C=C/c1ccco1	-1	50µM*	4	9%	-22%	-7%
CN1Cc2c(N3CCOCC3)nc3sc(C#N)c(N)c3c2CC1(C)C	0	.	-5	25%	-8%	-19%
C/C(CC(=O)Nc1ccc(N(C)C)cc1)=N\NC(=O)c1ccccn1	?	50µM*	?	?	56µM*	?
COc1ccc(CC(=O)Nc2ccc(OC)c(NC(=O)c3ccco3)c2)cc1	-3	50µM*	-5	31%	-5%	-9%
COc1ccc2c(CNCc3ccco3)c(C(=O)O)n(Cc3cccc(F)c3)c2c1	.	-34%[59 µM]	.	-11%	?	-29%
Cc1cccc(N2CCN(C(=O)CCNS(=O)(=O)c3ccc4c(c3)CCN4C(=O)C3CC3)CC2C)c1 (stereo not drawn)	.	9%[59 µM]	.	18%[57 µM]	-10%	-27%
O=C(Nc1ccc([N+](=O)[O-])cc1)c1nc[nH]c1C(=O)NC1CCCCC1	-3	20%[59 µM]	-3	20%	50µM*	-21%
CN(C)S(=O)(=O)c1cccc(NC(=O)c2cc(=O)[nH]c(=O)[nH]2)c1	2	1.1µM*	1	35%	?	?
Cc1ccc(C(=O)N/C(=C\c2ccco2)C(=O)N2CCCCC2)cc1	4	45µM*	-2	?	-13%	-20%
O=C(COC(=O)c1cc([N+](=O)[O-])ccc1NCCO)Nc1cccc(S(=O)(=O)N2CCCC2)c1	-13	45µM*	-15	-19%	-7%	?
Cc1ccccc1N=Nc1c(C)[nH]n(-c2ccccc2)c1=O	-5	2.2µM*	2	35µM*	?	?
Cc1cc(C)c(OCC(=O)Nc2ccc(S(=O)(=O)N3CCCC3)cc2)c(C)c1	31	50µM*	5	30%	9%	-14%
O=[N+]([O-])C(=C1NCCN1)C(Cl)=C(Cl)Cl	12	56µM*	.	44%	-11%	11%
O=C(O)c1cccc(NC2=Nc3cccc4cccc2c34)c1	0	?	-1	17%	-3%	-10%
CCOc1cc(C(=O)Nc2ccc3c(c2)n(C)c(=O)c(=O)n3C)cc(OCC)c1OCC	.	3%[59 µM]	.	11%	2%	-3%
O=C(NNc1nc2c(F)cccc2s1)c1cc(=O)c2ccccc2o1	-17	35µM*	-6	19%	-38%	-32%
O=C(c1cc(-c2ccco2)on1)N1CCc2ccccc2C1	-3	11µM*	0	-16%	25µM*	50µM*
O=C(O)Cc1ccc(N=Cc2c(O)ccc3ccccc23)cc1	2	1.6µM*	2	-9%	-29%	-26%

Bioassay records from PubChem.
